This note sets out measurements from PubChem BioAssay (EPA / NIEHS).

Activity calls are given as the source filed them. Rule for the calls: active = hit-call score of the fitted dose curve at least 0.9, where 1 is the maximum; inactive = score below 0.9.

Read-out in assay [1]: Tissue Factor, F3 (gene 2152)
Put plainly: BSK_CASM3C_TissueFactor: BioMAP Diversity Plus: CASM3C Assay for Tissue Factor Biomarker Activity (AID 2283052).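 Note: cell surface tissue factor protein level read by ELISA.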 Conditions: primary human coronary artery smooth muscle cells; actives raise or lower the signal.

Read-out in assay [2]: Interferon-gamma inducible Protein 10 (IP10), CXCL10 (gene 3627)
Put plainly: BSK_hDFCGF_IP10: BioMAP Diversity Plus: hDFCGF Assay for Interferon-gamma inducible Protein 10 (IP10) Biomarker Activity (AID 2283053). Particulars: primary human foreskin fibroblasts; actives raise or lower the signal. The method, boiled down:
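ELISA read-out of IP-10 (CXCL10) from primary human skin fibroblasts, 24 h after compound addition. Gain or loss of signal versus DMSO baseline, bidirectional curve fitting.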

Read-out in assay [3]: Urokinase-type plasminogen activator receptor (uPAR), PLAUR (gene 5329)
The assay can be described thus: BSK_CASM3C_uPAR: BioMAP Diversity Plus: CASM3C Assay for Urokinase-type plasminogen activator receptor (uPAR) Biomarker Activity (AID 2283054).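 Note: cell-surface uPAR protein level quantified by ELISA.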 Particulars: primary human coronary artery smooth muscle cells; actives raise or lower the signal.

Read-out in assay [4]: Vascular cell adhesion molecule 1 (VCAM1), VCAM1 (gene 7412)
The assay can be described thus: BSK_CASM3C_VCAM1: BioMAP Diversity Plus: CASM3C Assay for Vascular cell adhesion molecule 1 (VCAM1) Biomarker Activity (AID 2283055).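 Note: VCAM-1 protein level quantified by ELISA on the cells.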 Conditions: primary human coronary artery smooth muscle cells; actives raise or lower the signal.

Read-out in assay [5]: Collagen III, COL3A1 (gene 1281)
Put plainly: BSK_hDFCGF_CollagenIII: BioMAP Diversity Plus: hDFCGF Assay for Collagen III Biomarker Activity (AID 2283056). Conditions: primary human foreskin fibroblasts; actives raise or lower the signal. The method, boiled down:
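Response relative to DMSO, fitted in both directions, reflects ELISA-measured collagen III in human primary skin fibroblasts 24 h after compound addition.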

Read-out in assay [6]: Epidermal growth factor receptor (EGFR), EGFR (gene 1956)
The assay can be described thus: BSK_hDFCGF_EGFR: BioMAP Diversity Plus: hDFCGF Assay for Epidermal growth factor receptor (EGFR) Biomarker Activity (AID 2283057). Particulars: primary human foreskin fibroblasts; actives raise or lower the signal. The method in brief: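 ELISA readout of EGFR on human dermal fibroblasts (primary foreskin cells), 24 h post-dosing; bidirectional curve fit vs DMSO baseline, gain or loss of signal scored.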

Read-out in assay [7]: Interleukin-8 (IL8), CXCL8 (gene 3576)
The assay can be described thus: BSK_hDFCGF_IL8: BioMAP Diversity Plus: hDFCGF Assay for Interleukin-8 (IL8) Biomarker Activity (AID 2283058). Conditions: primary human foreskin fibroblasts; actives raise or lower the signal. The method, boiled down: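 Fibroblast monolayers (human foreskin, hDFCGF) received test chemical for 24 h before ELISA detection of IL-8; either increases or decreases relative to DMSO count as activity.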

The nature of assay [8]: BSK_hDFCGF_Proliferation: Cell Proliferation Assessment in the BioMAP Diversity Plus: hDFCGF Assay (AID 2283059).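 Note: curves fitted for both rise and fall of signal versus DMSO baseline.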 Conditions: primary human foreskin fibroblasts. The method in brief: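 Total protein read at 560 nm after 0.1% SRB staining of TCA-fixed human skin fibroblasts, […]. Activity is fitted in both directions relative to DMSO as baseline.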

Read-out in assay [9]: Macrophage colony-stimulating factor (MCSF), CSF1 (gene 1435)
The assay can be described thus: BSK_hDFCGF_MCSF: BioMAP Diversity Plus: hDFCGF Assay for Macrophage colony-stimulating factor (MCSF) Biomarker Activity (AID 2283060). Conditions: primary human foreskin fibroblasts; actives raise or lower the signal. The method, boiled down: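 fibroblasts (human foreskin, primary), 24 h post-dose; M-CSF by ELISA; bidirectional fit, DMSO = baseline.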

Assay [10] in a line: BSK_hDFCGF_SRB: Viability Assessment in the BioMAP Diversity Plus: hDFCGF Assay (AID 2283061).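 Note: cells exposed to compound for 24 h before the read.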 Conditions: primary human foreskin fibroblasts. The method, boiled down: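 SRB-based viability read on primary human skin fibroblasts at 24 h: TCA fixation, 0.1% dye, 560 nm. Gain or loss of signal is fitted against the DMSO negative control.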

Consider `CCOCCOCCOCCO`, for which the result in [1], in assay [2], in [3], in [4], in assay [5] and in [6] was inactive. Moreover, the outcome in assay [7], in assay [8] and in [9] was inactive.
For `O=C1OC(=O)C2C3C=CC(C3)C12` (stereo not drawn), the result in assay [1], in [2], in assay [3], in assay [4], in [5] and in assay [6] was inactive. Moreover, the outcome in assay [7], in [8] and in assay [9] was inactive.
Consider `CC1=CC(=O)CC(C)(C)C1`, for which the result in assay [1], in [2], in [3], in [4], in assay [5] and in [6] was inactive. Besides, the outcome in [7], in [8] and in assay [9] was inactive.
In the case of `CCc1cc(SCc2sc(-c3ccc(C(F)(F)F)cc3)nc2CN2CCN(c3ccc(OC)cc3)CC2)ccc1OCC(=O)O`, the result in [1] was inactive. Further, the AC50 (as a rule, the concentration at which the activity in the assay is half-maximal) in assay [2] is 2.18 µM (active); in assay [3], 15.3 µM (active); in assay [4], 33 µM (active); in assay [5], 3.97 µM (active); in [6], 1.94 µM (active); in assay [7] it was 5.15 µM (active). For the same molecule, the AC50 in assay [8] was 1.68 µM (active); in assay [9], 3.28 µM (active).
Regarding `Cc1ccc(C)c(O)c1`, the result in assay [1], in assay [2], in assay [3], in [4], in [5] and in assay [6] was inactive. Besides, the result in [7], in assay [8] and in [9] was inactive.
As for `CNCc1ccc(NC(=O)c2c[nH]c3c2C(=O)CCC3)cc1`, the result in assay [1], in assay [2], in [3], in [4], in [5] and in [6] was inactive. Further, the result in assay [7], in [8] and in assay [9] was inactive.
Take `CCOc1cccc(-n2cc(C(=O)N3CCN(c4cc(C(=O)O)c5ccccc5c4)CC3)nc2-c2ccc(C)cc2)c1`: the result in assay [1] was inactive. Besides, the AC50 in assay [2] was 10.4 µM (active); in assay [3], 31.1 µM (active); in assay [4], 19.2 µM (active); in assay [5], 4.99 µM (active); in assay [6], 5.21 µM (active); in assay [7], 14.2 µM (active). For the same molecule, the AC50 in assay [8] was 10.2 µM (active); in assay [9], 7.68 µM (active); in assay [10] it was 6.49 µM (active).
With `CCNc1ccccc1`, the result in assay [1], in assay [2], in [3], in assay [4], in [5] and in [6] was inactive. The outcome in assay [7], in assay [8], in assay [9] and in [10] was inactive.
Take `O=c1[nH]c2ccc(S(=O)CCN3CCC(Cc4ccc(F)cc4)CC3)cc2o1` (stereo not drawn): the outcome in [1], in assay [2], in assay [3], in assay [4], in assay [6] and in [7] was inactive. Besides, the result in assay [9] and in [10] was inactive. The results for the AC50 in assay [5] and in assay [8] were 13.9 µM (active) and 4.49 µM (active), respectively.
Take `O=C1CCC(N2C(=O)c3ccccc3C2=O)C(=O)N1` (stereo not drawn): the outcome in assay [1], in [2], in assay [3], in assay [4], in assay [5] and in assay [6] was inactive. Further, the outcome in assay [7], in [8] and in assay [9] was inactive.
Turning to `COCCOCCOCCOC`, the outcome in assay [1], in assay [2], in assay [3], in [4], in assay [5] and in assay [6] was inactive. In addition, the outcome in [7], in assay [8], in [9] and in assay [10] was inactive.
As for `NC(=O)NO`, the outcome in assay [1], in [2], in assay [3], in assay [4], in assay [5] and in assay [6] was inactive. Moreover, the outcome in assay [7], in [8] and in assay [9] was inactive.
In the case of `Cc1ccc(S(=O)(=O)O)cc1C`, the result in assay [1], in [2], in assay [3], in assay [4], in assay [5] and in [6] was inactive. Besides, the result in [7], in assay [8] and in assay [9] was inactive.
Take `CCCCC(CC)COC(=O)c1ccc(C(=O)OCC(CC)CCCC)cc1` (stereo not drawn): the outcome in assay [1], in [2], in assay [3], in assay [4], in [5] and in [6] was inactive. Besides, the result in assay [7], in assay [8] and in assay [9] was inactive.
For `O=c1n(CC2CO2)c(=O)n(CC2CO2)c(=O)n1CC1CO1` (stereo not drawn), the outcome in [1], in assay [2], in assay [3], in assay [7] and in [10] was inactive. Moreover, the concentration at half-maximal activity (AC50) is 18.6 µM (active) in assay [4]; 6.71 µM (active) in [5]; 30.7 µM (active) in assay [6]; 4.36 µM (active) in assay [8]; 20 µM (active) in [9].
As to `COC(=O)CC(=O)OC`, the result in assay [1], in [2], in assay [3], in [4], in assay [5] and in [6] was inactive. The result in assay [7], in [8], in [9] and in assay [10] was inactive.
For `CNS(=O)(=O)c1cc(C(=O)N2CCC(CCN3C4CCC3CC(n3c(C)nc5ccccc53)C4)(c3cccc(F)c3)CC2)c(Cl)cc1F` (stereo not drawn), the outcome in assay [1], in assay [2], in [3], in assay [6], in assay [7] and in [9] was inactive. The AC50 is 6.7 µM (active) in [4], 20 µM (active) in assay [5], 11.5 µM (active) in assay [8] and 24.8 µM (active) in [10].
Take `O=C(NS(=O)(=O)/C=C/c1ccccc1)c1ccc(F)cc1Cl`: the result in assay [1], in assay [2], in assay [3], in [4], in assay [5] and in [6] was inactive. Also, the result in [7], in assay [9] and in [10] was inactive. The AC50 in assay [8] was 12.9 µM (active).
In the case of `CCCCCCCCCCCCCCCO`, the result in assay [1], in [2], in assay [3], in assay [4], in [5] and in assay [6] was inactive. The result in [7] and in assay [9] was inactive. The AC50 in [8] was 20 µM (active).
Consider `Clc1nc(Cl)c(Cl)c(Cl)c1Cl`, for which the outcome in assay [1], in assay [2], in assay [3], in assay [4], in [5] and in [6] was inactive. Besides, the outcome in assay [7], in [8], in [9] and in [10] was inactive.
Regarding `O=C(O)c1cccc(N(Cc2cccnc2)c2ccc(OC(F)F)c(OC(F)F)c2)c1`, the outcome in assay [1], in assay [2], in assay [3], in assay [4], in assay [5] and in assay [6] was inactive. Further, the result in [7], in assay [8] and in assay [9] was inactive.
Regarding `Oc1ccc2c(c1)-c1ccccc1C2`, the outcome in assay [1], in assay [2], in assay [3], in assay [4], in assay [5] and in [6] was inactive. The outcome in assay [7], in assay [9] and in assay [10] was inactive. The AC50 in assay [8] was 29.8 µM (active).
